Results as given in PubChem BioAssay (NCATS).
Values joined by “and” are separate entries in the source; they are usually repeats but may differ in a detail not shown here. Equal values may be shown once. Inconclusive results are not listed. Values without a mark were called inactive. Active and inactive are the calls of the source. The call rests on the fitted dose curve; in most records, active means well fitted cell-killing curve with a large enough effect; inconclusive means small, poorly fitted or top-dose-only effect; inactive means flat fitted curve, though single readings scatter.
On the % scale 0 is the no-effect control and ±100 the full control effect.

Experiment: Cellular viability qHTS for adrenocortical cancer (ACC) cell line SW-13 (AID 1963989); further: nearly all actives have a fitted effect of over 65% in size;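 on activity (max response): cells grown in serum-free medium with ITS supplement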
Conditions: SW-13 ACC cells viability, CellTiter-Glo, 48 h; activity (max response): stronger effect = lower value
Text: PI: Naris Nilubol, MD Surgical Oncology Program, National Cancer Institute (NCI) National Institute of Health (NIH), Bethesda, Maryland Adrenocortical cancer (ACC) is a rare malignancy with poor survival outcomes and few treatment options. Currently, mitotane is the only FDA-approved therapy for ACC. Although adjuvant radiation therapy is rarely utilized, it has the potential to improve survival in select cases. Through a quantitative high-throughput drug screen (qHTS), we identified auranofin (AF), a thioredoxin reductase (TXNRD) inhibitor, as a promising candidate drug. This study aims to evaluate whether AF can enhance the efficacy of radiation therapy in the treatment of ACC. Two human ACC cell lines, SW-13 and NCI-H295R, were screened using the National Center for Advancing Translational Sciences (NCATS) Pharmaceutical Collection (NPC) and the Mechanism Interrogation PlatE (MIPE) library (~4,991 compounds). CellTiter-Glo (Cat # G7570, Promega, Madison, WI) was utilized to measure cell viability. Described herein are the results of the corresponding viability assay.
PROTOCOL TABLE (as described by Inglese J, Shamu CE and Guy RK. 2007) SEQUENCE No. (e.g., 1, 2, 3, etc.); […] (e.g., Cells, Incubation, Reagent, etc.); VALUE; DESCRIPTION. 1; Cells; 5 uL; white, solid-bottom, 1536-well tissue-culture treated plates. 2; Time; overnight culture at 37C with 5% CO2. 3; Compounds and control; 23 nL; Kalypsis pin tool (Wako USA) equipped with a 1536-well pin head to transfer to the assay plates. 4; Time; 48 hours; 37C with 5% CO2. 5; Reagent; 4 uL; CellTiter-Glo luminescent substrate mix. 6; Time; 20 min at room temperature. 7; Detection; Luminescence; ViewLux plate reader NOTES (numbers refer to Sequence numbers above) 1. SW13 cells were harvested from a T175 flask and resuspended in ITS-supplemented DMEM serum-free medium at a concentration of 300 000 cells/mL. Then 5 uL of resuspended cells were dispensed into each well of white, solid-bottom, 1536-well tissue-culture-treated plates using a multidrop combi dispenser. The plates were covered with stainless steel gasket lids. 2-3. The plates were cultured overnight at 37C with 5% CO2. Twenty-three nL of compounds (eight selected concentrations from the NPC / MIPE) or positive control (10 mM stock of bortezomib) in DMSO was transferred to each well of the assay plate using a pin tool (Kalypsys, San Diego, CA, USA). The final concentration of the compounds in the 5 uL assay volume ranged from 0.5 nM to 46 uM. 4-6. After 48 hours of incubation at 37C and 5% CO2, 4 uL of CellTilter-Glo luminescent substrate mix (Promega, Madison, WI, USA) was added to each well. Then the plates were incubated for 20 minutes at room temperature. 7. After incubation, luminescence was measured using a ViewLux plate reader (PerkinElmer, Waltham, MA, USA) with a clear filter was used to measure the number of metabolically competent cells. To determine compound activity in the qHTS assay, the titration-response data for each sample was plotted and modeled by a four-parameter logistic fit yielding IC50 and efficacy (maximal response) values. […] REFERENCES: Inglese J, Shamu CE and Guy RK, Reporting data from high throughput screening of small molecule libraries, Nature Chemical Biology, 2007, 3(8): 438-441. doi.org/10.1038/nchembio0807-438.
With `O=C(CCCCCCC(=O)Nc1ccccc1)NO` the Potency was 4.11 µM (active) and 3.16 µM (active).
In the case of `O=C(O)c1cccnc1`, the activity (max response) is reported as -4.23% and 5.29%.
`O=C(OCCN1CCOCC1)c1cccnc1Nc1cccc(C(F)(F)F)c1` showed an activity (max response) of -11.8%.
For `CCC(=O)O[C@]1(C(=O)SCF)[C@H](C)C[C@H]2[C@@H]3C[C@H](F)C4=CC(=O)C=C[C@]4(C)[C@@]3(F)[C@@H](O)C[C@@]21C`, the activity (max response) was 0.482% and -2.88%.
`CCc1c(C)[nH]c2c1C(=O)C(CN1CCOCC1)CC2` (stereo not given) gave an activity (max response) of 7.75%.
Molecule `COc1cc2c(Nc3ccc(NC(=O)c4ccccc4)cc3)ncnc2cc1OCCCN1CCOCC1` has an activity (max response) of -24.4%.
`N[C@@H](CCC(=O)N[C@@H](CS)C(=O)NCC(=O)O)C(=O)O` gave an activity (max response) of -1.28%.
Work on `CCS(=O)(=O)N1CCC([C@@H](C)n2c(C)c(C(=O)NCc3c(OC)cc(C)[nH]c3=O)c3ccccc32)CC1` yielded an activity (max response) of 8.68%.
For `COc1cc(Nc2nc3ccccc3nc2NS(=O)(=O)c2ccc(NC(=O)c3ccc(C)c(OC)c3)cc2)cc(OC)c1`, the activity (max response) was 11.3%.
With `O=C(Cc1cccc(OC(F)(F)F)c1)Nc1ccc(CCCCc2nnc(NC(=O)Cc3ccccn3)s2)nn1` the activity (max response) was 11.1%.
For `c1ccc(CNc2nc(NCc3ccccc3)c3ccccc3n2)cc1`, the Potency was 3.98 µM (active).
For `Cc1c(C(=O)NN2CCCCC2)nn(-c2ccc(Cl)cc2Cl)c1-c1ccc(Cl)cc1`, the Potency was 28.2 µM (active).
With `CC(C)C(=O)c1c(C(C)C)nn2ccccc12` the activity (max response) was 11.5%.
Molecule `Cc1nc2n(c(=O)c1CCN1CCC(c3noc4cc(F)ccc34)CC1)CCCC2` has an activity (max response) of -10.2%.
For `CN1N=C(C(N)=O)CCC1=O`, the activity (max response) was 11.7%.
For `Cc1ncc(-c2ccnc(Nc3ccc(S(C)(=O)=O)cc3)n2)n1C(C)C`, the Potency was 8.91 µM (active).
With `O=C(CCOCCOCCOCCOCCC(=O)Nc1c(I)cc(I)c(C(=O)O)c1I)Nc1c(I)cc(I)c(C(=O)O)c1I` the activity (max response) was 6.37%.
For `Cc1ccc(S(=O)(=O)NC(=O)NN2CCCCCC2)cc1`, the activity (max response) was -2.59%.
With `CCCc1cc(C(N)=S)ccn1` the activity (max response) was 7.42% and -7.33%.
In the case of `CC1=C(CO)C(=O)O[C@@H]([C@@H](C)[C@H]2CC[C@H]3[C@@H]4C[C@H]5O[C@]56[C@@H](O)C=CC(=O)[C@]6(C)[C@H]4CC[C@]23C)C1`, the Potency is reported as 1.58 µM (active).
With `CC(=O)SCC(Cc1ccccc1)C(=O)NCC(=O)OCc1ccccc1` (stereo not given) the activity (max response) was -5.9%.
`O=C(O)c1ccc(OCCCOc2ccc(C(=O)O)cc2)cc1` showed an activity (max response) of 5.44%.
For `COc1cc2nccc(Oc3ccc(NC(=O)Nc4cc(C)on4)c(Cl)c3)c2cc1OC`, the Potency was 11.2 µM (active).
In the case of `CN[C@@H]1[C@@H](O)[C@@H](O[C@@H]2[C@@H](O)[C@H](O[C@H]3O[C@H](CN)[C@@H](O)[C@H](O)[C@H]3O)[C@@H](N)C[C@H]2NC(=O)C(O)CN)OC[C@]1(C)O` (stereo not given in full), the activity (max response) is reported as -3.06%.
For `CC(Oc1c(Cl)cccc1Cl)C1=NCCN1` (stereo not given), the activity (max response) was 12.6%.
With `CCOC(=O)CCNc1cc(N2CCc3ccccc3CC2)nc(-c2ccccn2)n1` the Potency was 1.26 µM (active).
With `Cc1cc(NS(=O)(=O)c2ccc(N)cc2)no1` the activity (max response) was 13.2%.
In the case of `NS(=O)(=O)c1cc(Cl)c(Cl)c(S(N)(=O)=O)c1`, the activity (max response) is reported as -6.34%.
In the case of `Oc1ccc(-c2ccc(-c3cc(Nc4cccc(CNC5CC5)c4)n[nH]3)cc2)c(O)c1`, the Potency is reported as 25.1 µM (active).
Molecule `CCOCOC[C@H](C[C@H](C)C(=O)NO)NC(=O)c1ccc(Oc2ccccc2)cc1` has an activity (max response) of -8.03%.
For `CCCCCCCCCCCCCC[N+](C)(C)C`, the Potency was 4.61 µM (active).
With `CC[N+](C)(CC)CCOC(=O)C(O)(c1ccccc1)C1CCCCC1` (stereo not given) the activity (max response) was 7.72%.
In the case of `CCS(=O)(=O)Nc1ccc2[nH]c(O)c(C(=Nc3ccc(CN4CCCCC4)cc3)c3ccccc3)c2c1`, the Potency is reported as 3.55 µM (active).
In the case of `O=c1c(-n2ccnn2)c[nH]n1-c1cc(N2CCOCC2)ncn1`, the activity (max response) is reported as -5.69%.
Molecule `Cn1c(=O)c(-c2c(Cl)cccc2Cl)cc2cnc(Nc3cccc(C(=O)O)c3)nc21` has an activity (max response) of -0.886%.
In the case of `N#CC(c1ccnc(NCCc2cccnc2)n1)c1nc2ccccc2s1` (stereo not given), the Potency is reported as 25.1 µM (active).
Molecule `C=C1[C@H](CO)[C@@H](O)C[C@@H]1n1cnc2c(=O)[nH]c(N)nc21` has an activity (max response) of -5.41%.
`c1cncc(CN2CCC(n3ncc4c(N5CCOCC5)nc(-c5ccc6[nH]ccc6c5)nc43)CC2)c1` showed an activity (max response) of -29.6%.
In the case of `C[C@@H]1C[C@H]2[C@@H]3CCC4=CC(=O)C=C[C@]4(C)[C@@]3(F)[C@@H](O)C[C@]2(C)[C@@]1(O)C(=O)COC(=O)c1ccncc1`, the activity (max response) is reported as -0.514%.
In the case of `O=C(Nc1ccccc1-c1cn2c(CN3CCNCC3)csc2n1)c1cnc2ccccc2n1`, the Potency is reported as 3.55 µM (active).
